From publication PMC5540273 (PLoS ONE, 2017) come the findings set out here.

Common to all, as to settings: concentration: 1 μM, replicates: in singlicate; n = 1
Assay [1] concerns RIPK2.
Assay [2] concerns RIPK4.
Assay [3] relates to RIPK5.
The subject of assay [4] is ROCK1.
Assay [5] has as its system ROCK2.
For assay [6], the system named is ROS1.
Assay [7] has as its system RPS6KA4(Kin.Dom.1-N-terminal).
Assay [8] has as its system RPS6KA4(Kin.Dom.2-C-terminal).
Assay [9] relates to RPS6KA5(Kin.Dom.1-N-terminal).
Assay [10] has as its system RPS6KA5(Kin.Dom.2-C-terminal).
Assay [11] concerns T1, RSK1(Kin.Dom.1-N-terminal).
T1 construct: gene RPS6KA1

Assay [12] concerns T2, RSK1(Kin.Dom.2-C-terminal).
T2 construct: gene RPS6KA1

Assay [13] relates to T3, RSK2(Kin.Dom.1-N-terminal).
T3 construct: gene RPS6KA3

The test system of assay [14] is T4, RSK2(Kin.Dom.2-C-terminal).
T4 construct: gene RPS6KA3

For assay [15], the system named is T5, RSK3(Kin.Dom.1-N-terminal).
T5 construct: gene RPS6KA2

Assay [16] concerns T6, RSK3(Kin.Dom.2-C-terminal).
T6 construct: gene RPS6KA2

In assay [17] the test system is T7, RSK4(Kin.Dom.1-N-terminal).
T7 construct: gene RPS6KA6

The subject of assay [18] is T8, RSK4(Kin.Dom.2-C-terminal).
T8 construct: gene RPS6KA6

In assay [19] the test system is S6K1.
Assay [20] deals with SBK1.
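Note: KINOMEscan kinase panel screen.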

Turning to `O=C(Nc1n[nH]c2nc(-c3ccccc3)c(Cl)cc12)C1CC1` [SB-734909], the “%Inh” value in assay [1] is given as 0%; in [2], 10%; in assay [3], 16%; in assay [4], 24%; in [5] it was 6%; in [6], 0%. For the same compound, the “%Inh” value is 0% in [7]; 0% in assay [8]; 0% in assay [9]; 0% in [10]; 26% in [11]; 0% in assay [12]. Further, the “%Inh” value in [13] is recorded as 29%; in [14], 0%; in assay [15] it was 0%; in assay [16], 7%; in assay [17], 42%; in assay [18], 1%. The “%Inh” value in assay [19] is 44%; in assay [20], 0%.
As for `CCc1ccc(-c2ccc3c(c2)-c2nn(C)cc2S(=O)(=O)N3C)cc1`, the “%Inh” value in assay [1], in assay [2], in [3], in [4], in assay [5] and in assay [6] was 0% each time. For the same compound, the “%Inh” value is recorded as 0% in assay [7]; 0% in assay [8]; 0% in assay [9]; 0% in [10]; 2% in [11]; 41% in assay [12]. Also, the “%Inh” value in assay [13] amounted to 15%; in [14] it was 63%; in assay [15], 10%; in assay [16] it was 32%; in assay [17], 0%; in [18], 21%. The “%Inh” value in assay [19] is 22%; in assay [20] it was 0%.
On to `COC(=O)c1c(-c2ccccc2)c2cc(Br)ccc2c(=O)n1Cc1ccc(S(C)(=O)=O)cc1`, for which the “%Inh” value in assay [1] amounted to 0%; in assay [2] it was 46%; in assay [3] it was 20%; in [4], 23%; in assay [5] it was 0%; in assay [6], 0%. For the same compound, the “%Inh” value was found to be 0% in assay [7]; 21% in assay [8]; 24% in [9]; 3% in assay [10]; 3% in assay [11]; 14% in assay [12]. For the same compound, the “%Inh” value in assay [13] is 0%; in [14], 9%; in assay [15], 14%; in assay [16], 0%; in assay [17], 24%; in assay [18], 6%. Also, the “%Inh” value in assay [19] was found to be 0%; in assay [20] it was 5%.
On to `Cc1nnc(-c2ccc3ncn(-c4ccc(S(C)=O)cc4)c3c2)o1` (stereo not shown), for which the “%Inh” value in assay [1] came out at 19%; in [2], 0%; in assay [3] it was 0%; in [4], 0%; in [5], 16%; in [6], 0%. Moreover, the “%Inh” value in [7] was determined as 0%; in [8] it was 0%; in assay [9], 3%; in [10] it was 4%; in [11], 19%; in [12] it was 21%. Also, the “%Inh” value in assay [13] was 4%; in assay [14], 0%; in assay [15], 0%; in assay [16] it was 18%; in assay [17], 0%; in assay [18], 32%. The “%Inh” value in assay [19] and in assay [20] was 0% each time.
Take `COc1ccc(CNC(=O)NC2CCN(c3ccnc(Nc4ccc(F)cc4)n3)C2)cc1` (stereo not shown) [GSK1379706]: the “%Inh” value came to 19% in [1]; 0% in assay [2]; 15% in assay [3]; 29% in [4]; 27% in assay [5]; 12% in assay [6]. Further, the “%Inh” value in assay [7] was determined as 0%; in assay [8] it was 0%; in assay [9], 13%; in assay [10] it was 27%; in assay [11], 14%; in [12], 28%. Also, the “%Inh” value turned out to be 0% in assay [13]; 3% in assay [14]; 15% in [15]; 31% in assay [16]; 0% in assay [17]; 20% in assay [18]. The “%Inh” value in assay [19] and in [20] was 0% in each case.
With `Nc1ncnc2c1ncn2-c1cccc2ccccc12` [SKF-97184], the “%Inh” value in [1] was 7%; in [2] it was 8%; in assay [3], 5%; in assay [4], 67%; in [5] it was 0%; in assay [6], 0%. Moreover, the “%Inh” value in assay [7] came out at 10%; in assay [8], 0%; in [9] it was 10%; in [10] it was 2%; in [11] it was 16%; in assay [12], 16%. Besides, the “%Inh” value in assay [13] came out at 38%; in [14], 0%; in [15], 0%; in [16] it was 36%; in [17] it was 11%; in assay [18], 0%. Besides, the “%Inh” value is given as 15% in assay [19] and 28% in [20].
As for `O=C(Nc1n[nH]c2cc(-c3ccccc3F)ccc12)C1CC1` [SB-733371], the “%Inh” value in assay [1] was 11%; in assay [2], 13%; in assay [3] it was 0%; in [4], 0%; in [5] it was 0%; in assay [6], 4%. The “%Inh” value came to 0% in [7]; 0% in assay [8]; 0% in assay [9]; 0% in assay [10]; 32% in assay [11]; 0% in assay [12]. Besides, the “%Inh” value in [13] is given as 34%; in assay [14] it was 0%; in assay [15] it was 0%; in assay [16], 0%; in assay [17] it was 0%; in assay [18] it was 0%. In addition, the results for the “%Inh” value in [19] and in assay [20] were 0% and 17%, respectively.
As to `COc1cc2nccc(Nc3cccc(Oc4ccccc4)c3)c2cc1OC.Cl` [GW284543], the “%Inh” value was found to be 80% in [1]; 0% in assay [2]; 0% in assay [3]; 20% in assay [4]; 51% in assay [5]; 31% in [6]. The “%Inh” value was 15% in assay [7]; 0% in assay [8]; 0% in assay [9]; 0% in assay [10]; 0% in assay [11]; 0% in assay [12]. Besides, the “%Inh” value in assay [13] came to 0%; in assay [14], 0%; in [15] it was 10%; in assay [16] it was 0%; in [17], 0%; in assay [18] it was 0%. Further, the entries for the “%Inh” value in assay [19] and in [20] were 0% and 16%, respectively.
For the compound `O=c1cc(N2CCOCC2)nc2n(Cc3ccc(F)c(Cl)c3)ccn12` [GSK2297099], the “%Inh” value in assay [1] came to 0%; in [2], 27%; in assay [3], 0%; in assay [4], 0%; in assay [5], 0%; in [6], 0%. The “%Inh” value in [7] is recorded as 4%; in assay [8], 0%; in assay [9] it was 16%; in assay [10], 27%; in [11], 19%; in assay [12], 10%. Besides, the “%Inh” value in [13] stood at 0%; in assay [14] it was 0%; in assay [15] it was 27%; in [16], 0%; in [17], 0%; in [18], 11%. In addition, the “%Inh” value in assay [19] and in [20] was 0% each time.
With `O=C(NCCNc1ccnc(Nc2ccc(F)cc2)n1)Nc1ccc2c(c1)OCO2` [GSK1379882], the “%Inh” value in assay [1] amounted to 0%; in [2] it was 11%; in assay [3], 0%; in assay [4] it was 0%; in assay [5], 0%; in assay [6] it was 0%. Also, the “%Inh” value in [7] is given as 0%; in assay [8], 0%; in assay [9], 9%; in assay [10], 10%; in [11] it was 15%; in [12], 22%. Further, the “%Inh” value in [13] was 14%; in assay [14], 30%; in assay [15], 0%; in [16], 0%; in assay [17], 0%; in [18], 12%. For the same compound, the “%Inh” value came out at 0% in [19] and 6% in [20].
As to `COc1cccc(-n2cnc3c(N)ncnc32)c1` [SKF-97416], the “%Inh” value worked out at 1% in [1]; 43% in assay [2]; 18% in assay [3]; 66% in assay [4]; 60% in assay [5]; 0% in assay [6]. For the same compound, the “%Inh” value was determined as 19% in [7]; 7% in assay [8]; 0% in [9]; 0% in assay [10]; 8% in [11]; 13% in assay [12]. The “%Inh” value in assay [13] came out at 39%; in assay [14], 34%; in assay [15], 0%; in [16], 8%; in assay [17], 40%; in assay [18] it was 7%. In addition, the “%Inh” value in [19] was determined as 1%; in [20], 29%.
